# An excerpt weighted towards active compounds, which were near 5% of everything screened.
# CHT allo act: human CHT allosteric activation | Q9GZV3 | CHT-expressing cells, membrane potential dye, choline EC20; active compounds read high; LV-AA mutant CHT in HEK293 cells | B-score at 10 µM | 310,000 compounds, 0.49% hits | AID 488977;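 active = initial fluorescence not abnormally high and integrated response B-score, plate-corrected, over 3 SD above library mean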
# ALR H2O2 inh: blocks human ALR sulfhydryl oxidase activity. P55789. AID 485317. inhibition, % (no concentration beside the values). purified ALR, DTT oxidation, H2O2 HRP-luminol luminescence. 290,000 compounds, 3.8% hits;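 active = mean replicate inhibition above about 79%, with every replicate also reaching it, limit read from the data; inconclusive = only one of the two criteria met; inactive = mean below limit and not every replicate reaching it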
# CHT block: inhibits the human high affinity choline transporter; B-score at 10 µM; CHT-expressing cells, membrane potential dye, choline response; active compounds read low; 310,000 compounds, 0.86% hits; AID 488975; Q9GZV3;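 active = B-score over 3 SD under the library average, and starting fluorescence ratio not unusually high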;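 also: choline stimulus applied at its EC90 after an EC20 pre-addition; B-score computed on integrated fluorescence ratio after choline addition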
# AI-2 QS modul: modulators of Vibrio harveyi AI-2 quorum sensing system | Vibrio harveyi JMH597 AI-2 luminescence/OD600 ratio, 9 h; active compounds read low; strain lacks LuxN and CqsS sensors; 0 = neutral-control median | activity change, % at 7.5 µM | 300,000 compounds, 0.4% hits; in the data active = activity change below about -75%, passing the limit was not always enough; inconclusive = no clear call, values can overlap the other calls;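 also: luminescence divided by OD600 gain over 9 h not by final OD600 alone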
# PREPL inh: inhibitors of human prolyl oligopeptidase-like enzyme PREPL. Q4J6C6. recombinant PREPL, fluorescence polarization activity-based probe. inhibition, % at 5.96 µM. 320,000 compounds, 0.68% hits. AID 2751; in the data active = inhibition above about 43%
# Target sequence (Q4J6C6 whole entry, looked up): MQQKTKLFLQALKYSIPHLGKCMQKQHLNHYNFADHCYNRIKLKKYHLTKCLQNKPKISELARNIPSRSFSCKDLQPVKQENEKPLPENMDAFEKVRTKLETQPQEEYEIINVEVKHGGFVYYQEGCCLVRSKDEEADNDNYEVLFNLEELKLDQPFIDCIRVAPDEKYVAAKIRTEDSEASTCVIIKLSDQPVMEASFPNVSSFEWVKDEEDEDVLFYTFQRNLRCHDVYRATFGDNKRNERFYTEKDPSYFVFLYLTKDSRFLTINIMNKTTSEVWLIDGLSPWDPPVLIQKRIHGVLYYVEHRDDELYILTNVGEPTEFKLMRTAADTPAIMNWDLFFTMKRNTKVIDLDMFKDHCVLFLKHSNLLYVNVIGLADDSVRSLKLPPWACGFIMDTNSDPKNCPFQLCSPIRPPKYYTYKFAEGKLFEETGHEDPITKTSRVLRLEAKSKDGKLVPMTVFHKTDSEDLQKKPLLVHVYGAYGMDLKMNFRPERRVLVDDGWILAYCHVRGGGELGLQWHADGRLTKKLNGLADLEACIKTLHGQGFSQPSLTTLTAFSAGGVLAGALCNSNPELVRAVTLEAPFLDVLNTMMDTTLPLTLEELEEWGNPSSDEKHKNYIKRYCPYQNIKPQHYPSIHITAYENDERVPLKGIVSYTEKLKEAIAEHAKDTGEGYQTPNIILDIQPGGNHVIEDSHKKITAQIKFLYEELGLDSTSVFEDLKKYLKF
# JMH597 growth: retest: inhibitors of Vibrio harveyi JMH597 growth; shares compounds with AI-2 QS modul; OD600 absorbance, 9 h; lacks LuxN and CqsS sensors; 750 compounds, 1% hits; AID 2726; growth inhibition, % at 7.5 µM;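 active = every replicate shows growth inhibition above 50%; inconclusive = at least half, but not all, replicates pass that cutoff; inactive = fewer than half of replicates pass it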
# BB721 lum counter: retest counter-screen: luminescence loss in constitutive-on quorum sensing strain BB721. shares compounds with AI-2 QS modul. Vibrio harveyi BB721 luminescence, 9 h. inhibition, % at 7.5 µM. 750 compounds, 95% hits;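 active = inhibition above about 80% in every replicate, not just on average, limit read from the data; inconclusive = at least half of replicates past the limit, but not all; inactive = fewer than half of replicates past the limit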
# BB721 growth: retest Vibrio harveyi BB721 growth inhibition | shares compounds with AI-2 QS modul | OD600 absorbance, 9 h | growth inhibition, % at 7.5 µM | 750 compounds, 3% hits | AID 2728;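 active = every replicate shows growth inhibition above 50%; inconclusive = at least half but not all replicates above 50% inhibition; inactive = under half of replicates above 50% inhibition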
# AI-2 QS JMH597: Vibrio harveyi AI-2 signaling luminescence modulation – JMH597 strain, confirmation. 750 compounds, 97% hits. shares compounds with AI-2 QS modul. inhibition, % at 7.5 µM. Vibrio harveyi JMH597 AI-2 quorum sensing luminescence, 9 h; luxN and CqsS knockout, AI-2 only;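 active = every replicate shows more than 75% inhibition of signal versus neutral control wells; inconclusive = half to three quarters of replicates exceed 75% inhibition; inactive = fewer than half of replicates exceed 75% inhibition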
# A number is an active result; – = inactive; ? = inconclusive; · = not tested or not shown.
SMILES,CHT allo act,ALR H2O2 inh,CHT block,AI-2 QS modul,PREPL inh,JMH597 growth,BB721 lum counter,BB721 growth,AI-2 QS JMH597
Cc1noc(C)c1CCC(=O)N1CCCC(CCC(=O)NCc2ccc(F)c(F)c2)C1 (centres undefined),–,–,–,–,–,·,·,·,·
CC1CC(C)C[N+](=C2C=C(N3CCCC3)CC(C)(C)C2)C1 (centres undefined),·,·,·,–,·,·,·,·,·
CNC(=S)N1N=C(c2ccc(Br)cc2)CC1c1ccc(Br)cc1 (centres undefined),–,–,–,–,–,·,·,·,·
CCc1ccc(OCC(=O)O/N=C(\N)c2cccnc2)cc1,–,–,–,-92,–,–,95,–,96
CCOC(=O)[C@@H]1[C@H]2COc3cc(OC)ccc3[C@H]2N2C(=O)N(c3ccc(F)cc3)C(=O)[C@@]12C,–,–,–,–,–,·,·,·,·
Cc1cc2c(c(C)c1CCO)C(=O)[C@H](C)C2,·,·,·,·,–,·,·,·,·
Cc1cc(Nc2ccc3c(c2)OCCO3)n2ncnc2n1,–,–,–,–,–,·,·,·,·
O=C(CCN1C(=O)CSC1=O)Nc1ccc(Br)cc1,–,·,–,-80,–,–,–,–,–
C#CCOCCOCCOCCNc1nc(N2CCN(C(=O)[C@H](CCCCN)n3cc(C(N)CO)nn3)CC2)nc(N2CCN(C(=O)[C@H](CCC(=O)O)n3cc(C(N)Cc4ccc(O)cc4)nn3)CC2)n1 (some centres undefined),·,·,·,–,·,·,·,·,·
COc1ccc2nc3sc(C(=O)N4CCN(C)CC4)cc3cc2c1,–,–,–,-86,–,–,89,–,93
Cc1cc(C)cc(NC(=O)Cn2nnc3ccccc3c2=O)c1,–,–,–,-83,–,–,96,–,97
Nc1cc(Nc2ccc(Br)cc2)nc(N)n1,–,–,–,-96,–,–,99,–,99
Cc1cccc(CCN2C(N(C)C)=NC[C@@H]2Cc2ccccc2)c1,·,–,·,·,–,·,·,·,·
O=C(NCCc1c[nH]c2ccccc12)C(=O)c1c[nH]c2ccccc12,–,–,–,-90,–,–,96,–,97
Cc1ccc(NC(=O)Cn2nc(C)c3ccccc3c2=O)cc1,–,–,–,-85,–,–,97,–,98
CC(C)NC(=O)/C(C#N)=C/c1cccc(NC(=O)c2ccccc2Cl)c1,–,–,–,–,–,·,·,·,·
O=C(Nc1cccc(Cl)c1)OCCOc1ccccc1,–,–,–,-87,·,–,92,–,92
CCOC(=O)c1sc(NC(=O)COC(=O)c2ccco2)nc1C,–,–,–,-89.4,–,–,96.6,–,98.1
Cc1ccc(C)c(NC(=O)CCOc2ccccc2)c1,–,–,–,–,·,·,·,·,·
COc1ccc(-c2cc(COc3ccccc3)on2)cc1,–,–,–,-89,–,–,97,–,98
CCCCc1ccc(NC(=O)CSc2nc3ncccc3[nH]2)cc1,–,–,–,-88,–,–,93,–,96
Cc1noc(C)c1CSCC(=O)N(C)CC(=O)Nc1ccc(Cl)c(C(F)(F)F)c1,–,–,–,-87,–,–,95,–,96
CCOc1cccc2c1OC1(C)CC2NC(=O)N1c1cccc(C(=O)NCc2ccccn2)c1 (centres undefined),–,–,–,-95,–,–,–,–,–
CN(C)c1cc[n+](CC[n+]2ccc(N(C)C)cc2)cc1,–,·,–,–,–,·,·,·,·
Cc1cccc(OCc2cc(-c3ccccc3)no2)c1C,–,–,–,-96,–,–,99,–,99
SMILES,CHT allo act,ALR H2O2 inh,CHT block,AI-2 QS modul,PREPL inh,JMH597 growth,BB721 lum counter,BB721 growth,AI-2 QS JMH597
CCC(C)(C)NC(=O)Cc1ccccc1OC,–,–,–,–,–,·,·,·,·
COc1ccc(/C=C(/NC(=O)c2ccco2)C(=O)N2CCc3ccccc32)cc1OC,–,–,–,·,–,·,·,·,·
CCn1c(SCC(=O)N/N=C/c2cc(OC)c(OC)c(OC)c2)nc2ccccc21,–,–,–,–,–,·,·,·,·
CC(CNC(=O)CCn1ccc2cc(S(=O)(=O)N3CCCC3)ccc21)c1ccccc1 (centres undefined),–,–,–,–,–,·,·,·,·
COc1ccc(/C=N/Nc2ccc(C(=O)O)cc2)c(OC)c1OC,–,·,–,-92,–,–,95,–,96
C=CCNC(=O)C1CCN(S(=O)(=O)c2ccc3ccccc3c2)CC1,–,–,–,-81,–,–,–,–,99
Clc1cccc(CON/C=N/c2ncnc3sccc23)c1,–,–,–,-92,–,–,96,–,98
COc1ccc(NC(C)=O)cc1S(=O)(=O)Nc1ccc2c(c1)OCCO2,–,–,–,–,–,·,·,·,·
O=[N+]([O-])c1ccc(OCCCCN2CCc3ccccc3C2)cc1,–,–,–,–,–,·,·,·,·
Cc1cc(OCC(=O)OCC(=O)NCc2cccs2)ccc1Cl,·,·,·,·,–,·,·,·,·
COC(=O)C1SCC2C(=O)N(Cc3ccccc3)CC(=O)N21 (centres undefined),–,–,–,–,–,·,·,·,·
O=C(Nc1ccccc1F)C1CC1c1ccccc1 (centres undefined),–,–,–,-84,–,–,92,–,93
C/C(=N\NC(=O)c1nnn(-c2nonc2N)c1CN1CCCCCC1)c1ccc(Br)cc1,–,–,–,–,–,·,·,·,·
C=CC[C@H](CC(=O)OC(C)(C)C)C(=O)OC[C@@H]1CCCN1C(=O)[C@@H](CC=C)CC(=O)N[C@H](CO)Cc1ccccc1,·,–,·,·,–,·,·,·,·
Cc1ccn2c(NC(=O)c3cccs3)c(-c3ccccc3)nc2c1,–,–,–,–,–,·,·,·,·
CCN(CC(=O)Nc1ccccc1OC)CC(=O)Nc1ccccc1-c1ccccc1,–,–,–,–,–,·,·,·,·
CCC1C(=O)C(CC)C(c2ccccc2)NC1c1ccccc1 (centres undefined),–,–,–,–,–,·,·,·,·
O=C(Nc1ccc(S(=O)(=O)N2CCCC2)cc1)C1COc2ccccc2O1 (centres undefined),–,·,–,?,–,–,93,–,99
CCN(CC)C(=O)Cn1cc(C(=O)C(=O)NCCCn2ccnc2)c2ccccc21,–,·,–,–,–,·,·,·,·
CC(C)c1ccc(NC(=O)COc2nncc3ccccc23)cc1,–,–,–,-96,–,–,99,?,100
CC1CCN(C(=O)c2cc(-c3ccc4c(c3)OCO4)on2)CC1,–,–,–,-90,–,–,96,–,97
